# Screening results from PubChem BioAssay.
# Rows were chosen to be rich in hits. Some 9.3% of all compounds tested hit in one or more screens of this group.
# SMN2 splice enh = SMN2 splice variant enhancement; HEK293 SMN2-luciferase splicing reporter, luminescence, 30-36 h; Potency, µM (top dose mostly 46.1 µM), without a hit: at the highest dose activity change, positive = activation, usual class: activators; 210,000 compounds, 2.8% hits; also: % of control where 0% means no effect; nearly all actives have a fitted effect of over 55% in size
#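 qHTS luciferase splicing reporter: luminescence rises when SMN2 exon 7 is included in transfected HEK293 cells. Compound exposure lasted 30-36 h at 37C, with 4.5 mM final sodium butyrate as control, followed by a ONE-Glo read.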
# NPC1 prom act = NPC1 promoter activation. Huh7 NPC1 promoter luciferase reporter, 24 h. 320,000 compounds, 2.4% hits. AID 485313. Potency, µM (doses to about 9.22 µM), without a hit: top-dose activation, actives largely listed as activators; also: % of control where 0% means no effect; nearly all actives have a fitted effect of over 60% in size
#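 Quantitative HTS used a cell-based reporter: Huh7 cells stably bearing the NPC1 promoter upstream of luciferase were treated with compounds for 24 h, and promoter activation was read as luminescence.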
# ELG1 DNA repair = inhibitors of ELG1-dependent DNA repair in HEK293T cells. AID 504467. HEK293T ELG1-luciferase reporter, luminescence, 16 h; DNA damage induced by 5-fluorouridine. 330,000 compounds, 2.3% hits. Potency, µM (top dose mostly 46.1 µM), for inactives: at the top dose activity change, negative = inhibition, usual class: inhibitors; also: % is scaled to controls: 0 for no effect and ±100 for the full control effect; nearly all actives have a fitted effect of over 55% in size
#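 Reporter activity after DNA damage by 5-fluorouridine is monitored. Compound-treated cells incubate 16 hr at 37 °C, then ONE-Glo is added for 30 min before luminescence reading.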
# Rab9 prom act = activators of Rab9 promoter. Huh7 Rab9 promoter-luciferase reporter, luminescence, 24 h. 320,000 compounds, 2.8% hits. Potency, µM (titrated, usually from 9.22 µM), for inactives: at the highest dose activation, negative = inhibition, hits mostly activators; also: % of control where 0% means no effect; nearly all actives have a fitted effect of over 60% in size
#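 Huh7 cells stably carrying a Rab9 promoter-luciferase reporter, 1500 cells per well in OP-MEM I with 10% FBS, treated with compound 24 hours at 37C. Luciferase activity read by luminescence after 10 minutes with Amplite reagent.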
# ELG1 genotoxic = inducers of genotoxicity in HEK293T ELG1-luciferase cells; 330,000 compounds, 1.3% hits; Potency, µM (doses to about 46 µM), without a hit: at the highest dose activity change, positive = activation, usual class: activators; AID 504466; HEK293T ELG1-luciferase reporter, luminescence, 16 h; also: % of control where 0% means no effect; nearly all actives have a fitted effect of over 60% in size
#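 HEK293T cells expressing luciferase-tagged ELG1 were exposed to compound or DMSO vehicle for 16 hr at 37 °C and 5% CO2. Luciferase activity was then measured with ONE-Glo after 30 min at room temperature.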
# FLuc counter = counter-screen for miR-21 project: firefly luciferase inhibitors or activators. 360,000 compounds, 6.9% hits. purified FLuc, Km substrates, luminescence inhibition. P08659. Potency, µM (titrated, usually from 57.5 µM), without a hit: top-dose activity change, negative = inhibition, most hits filed as inhibitors;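 also: plate controls were vehicle for no effect and reference inhibitor for full effect; nearly all actives have a fitted effect of over 55% in size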
# Target sequence (P08659 whole entry, looked up): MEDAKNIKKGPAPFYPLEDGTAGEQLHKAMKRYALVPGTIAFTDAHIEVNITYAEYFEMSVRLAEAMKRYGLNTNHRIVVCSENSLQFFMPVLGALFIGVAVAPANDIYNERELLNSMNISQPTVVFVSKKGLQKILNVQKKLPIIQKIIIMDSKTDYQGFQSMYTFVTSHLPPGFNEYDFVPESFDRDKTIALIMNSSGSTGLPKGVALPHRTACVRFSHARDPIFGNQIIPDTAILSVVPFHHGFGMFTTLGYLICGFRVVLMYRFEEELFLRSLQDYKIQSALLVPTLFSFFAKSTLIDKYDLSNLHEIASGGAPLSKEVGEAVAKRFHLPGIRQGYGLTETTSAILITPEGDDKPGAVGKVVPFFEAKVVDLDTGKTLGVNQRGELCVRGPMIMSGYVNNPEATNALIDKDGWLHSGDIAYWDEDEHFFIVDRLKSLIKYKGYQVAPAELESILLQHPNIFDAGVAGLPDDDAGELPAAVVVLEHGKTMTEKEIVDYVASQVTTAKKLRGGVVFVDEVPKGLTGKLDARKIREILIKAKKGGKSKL
#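 Biochemical qHTS of compounds, final roughly 60 µM downward over six points, against 10 nM purified firefly luciferase using Km concentrations of substrates (10 uM D-luciferin, 10 uM ATP) in Tris acetate pH 7.5 buffer; luminescence output.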
# The depositor's hits bear a star; ? = inconclusive; / = no result given. Calls follow the shape of the dose curve; as a rule, active = well fitted curve in the direction sought with a large enough effect; inconclusive = small, poorly fitted or top-dose-only effect, or another doubt; inactive = no such curve, though single readings can be large; an effect the other way counts as inactive or inconclusive. Potency is read from the fitted curve at half-maximal effect.
SMILES,SMN2 splice enh,NPC1 prom act,ELG1 DNA repair,Rab9 prom act,ELG1 genotoxic,FLuc counter
O=C(O)c1nc2cc(Cl)c(Cl)cc2[nH]c1=O,-10%,/,/,/,/,/
COC(=O)c1ccc(NC(=O)Cc2ccc(F)cc2)cc1,5%,23%,-1%,25%,7%,?
Fc1ccc(-n2c(Cn3nnc4ccccc43)n[nH]c2=S)cc1,9%,-2%,-2%,-7%,4%,0%
O=C(Nc1ccccc1)Nc1ccc(-n2ccc(C(F)(F)F)n2)cc1,/,2.8µM*,?,1.8µM*,?,4.3µM*
C/C(=N/NC(=O)c1ccc2c(c1)OCO2)c1ccc(NC(=O)C(F)(F)F)cc1,79%,?,?,?,16%,1%
COc1cccc(/C=N/n2c(N)nc3ccccc32)c1OC,?,?,?,?,5%,12µM*
COc1ccccc1NC(=O)Cn1ccn(-c2cccc3ccccc23)c(=O)c1=O,/,0%,-21%,1%,-13%,6%
CCOC(=O)c1cnn(-c2ccc([N+](=O)[O-])cc2)c1N,/,5%,?,3%,6%,-1%
C/C(=N\NC(=O)c1cc(C)[nH]n1)c1cccs1,11µM*,1.1µM*,?,0.32µM*,?,12µM*
Cc1nc2cc(NC(=O)CCS(=O)(=O)c3ccccc3)ccc2s1,10µM*,2µM*,?,1.4µM*,?,9.5µM*
CCn1c2ccccc2c2nnc(SCc3ccccc3)nc21,-18%,10%,-3%,0%,0%,?
COc1ccc(S(=O)(=O)N2CCCCCC2)cc1C(=O)N1CCN(c2ccccc2O)CC1,/,-3%,13µM*,-13%,-4%,4%
CN(C)c1ccc(CNC(=O)CN2C(=O)CSc3ccc(S(=O)(=O)N4CCCC4)cc32)cc1,/,/,/,/,/,-11%
COc1cc2cnc(-c3ccccc3)c(-c3ccc(C#N)cc3)c2cc1OC,/,1%,23µM*,0%,-7%,3%
CCc1ccccc1NC(=O)Cn1c(=O)oc2ccccc21,/,/,/,/,/,0%
COc1ccc(Nc2oc(-c3ccc(Cl)cc3)nc2C#N)cc1,14µM*,?,?,?,?,2.7µM*
Cc1csc(=NC(=O)c2ccccc2)n1Cc1ccco1,-26%,13%,?,17%,1%,?
c1ccc(-n2ncc3c(N4CCCCC4)ncnc32)cc1,-87%,0.32µM*,?,?,0.46µM*,0.27µM*
COc1ccccc1CNC(=O)c1cccc(S(=O)(=O)N2CCCC2)c1,/,-3%,-2%,0%,-1%,4%
C=CCNC(=S)NC(=O)c1oc2ccccc2c1C,?,?,?,4µM*,?,9.5µM*
N/C(=N\OC(=O)c1ccc2ccccc2c1)c1ccccc1Cl,/,3.2µM*,?,4µM*,23µM*,1.9µM*
Cc1ccc2nc(-c3ccc(S(=O)(=O)N4CCOCC4)cc3)cn2c1,5%,2%,?,15%,23µM*,-10%
Cc1ccc(C(=O)Oc2cc(C)n(C)c(=O)c2)cc1,-15%,-7%,?,-3%,-2%,15µM*
Cc1cc(C(=O)Nc2cnc3ccccc3c2)ccc1[N+](=O)[O-],13µM*,1.4µM*,?,2.2µM*,?,?
CCC(C)(C)NC(=O)CCCSc1nc2ccccc2s1,?,?,-16%,?,12%,24µM*
CCCc1ccc(C(=O)O/N=C(\N)c2ccccn2)cc1,/,-20%,?,-22%,0.41µM*,0.067µM*
